# Bioassay records as filed in PubChem.
# Most compounds without a hit are left out; they make up all but 2.4% or so of the library.
# Cruzain inh noDet: inhibitors of Trypanosoma cruzi cruzain without detergent; purified cruzain, Z-FR-AMC fluorescence, no detergent; Potency, µM, for inactives: max response, negative = inhibition, hits mostly inhibitors; 200,000 tested, 2.3% active; AID 1476;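 note: plate controls were enzyme without inhibitor for no effect and buffer without enzyme for full effect; nearly all actives have a fitted effect of over 40% in size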
# Target sequence (P25779 123-467 limits assumed): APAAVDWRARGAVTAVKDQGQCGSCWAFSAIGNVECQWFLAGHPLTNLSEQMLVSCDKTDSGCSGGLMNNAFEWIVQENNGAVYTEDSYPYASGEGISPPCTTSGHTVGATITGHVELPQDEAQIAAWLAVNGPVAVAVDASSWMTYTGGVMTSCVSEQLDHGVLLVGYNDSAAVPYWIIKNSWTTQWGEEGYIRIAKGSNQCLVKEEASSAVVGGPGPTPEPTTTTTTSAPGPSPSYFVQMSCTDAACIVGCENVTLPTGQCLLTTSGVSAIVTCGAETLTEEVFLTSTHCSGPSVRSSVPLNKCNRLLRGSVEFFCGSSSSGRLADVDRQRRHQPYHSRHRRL
#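 Detergent-free condition (0.00005% Triton X-100) in acetate buffer pH 5.5 with DTT. 1.5 nM enzyme and compound were pre-mixed 15 min, then 2 uM Z-FR-AMC substrate added; reaction progress from fluorescence change between first and third reads (60 s).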
# Cruzain Triton: blocks cruzain activity in presence of Triton detergent. P25779. purified cruzain, Z-FR-AMC fluorescence, 0.01% Triton. Potency, µM, for inactives: max response, negative = inhibition, most hits filed as inhibitors. 200,000 tested, 0.43% active. AID 1478;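 note: plate controls were neutral wells for no effect and buffer without enzyme for full effect; nearly all actives have a fitted effect of over 40% in size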
#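 Compounds were screened in titration against cruzain (1.5 nM) with 0.01% Triton X-100 to counter colloidal aggregation. Activity was the AMC fluorescence increase over 60 s after adding 2 uM Z-FR-AMC at pH 5.5.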
# The depositor's hits bear a star; ? = inconclusive. Calls come from the whole dose curve; as a rule, active = well fitted curve in the direction sought with a large enough effect; inconclusive = small, poorly fitted or top-dose-only effect, or another doubt; inactive = no such curve, though single readings can be large; an effect the other way counts as inactive or inconclusive. Potency is the fitted concentration of half-maximal effect.
SMILES,Cruzain inh noDet,Cruzain Triton
CCS(=O)(=O)N1Cc2ccccc2CC1C(=O)Nc1nc2c(C)cccc2s1 (stereo not drawn),25.1µM*,-11.7%
Cc1nc(SCC(=O)Nc2ccccc2C(F)(F)F)c(C#N)c(C)c1CC(=O)c1ccc(Br)cc1,-11.9%,-0.6%
COc1ccc(/C=N/NC(=O)c2nn(-c3ccccc3)c(=O)c3c(N)scc23)cc1,20µM*,-10.4%
CN(Cc1ccccc1)C(=O)c1ccc2c(c1)N(Cc1ccc(Cl)cc1)C(=O)c1ccccc1S2=O (stereo not drawn),-2.9%,1.0%
CCc1cccc(CC)c1NC(=O)COC(=O)c1cccc(S(=O)(=O)N2CCc3ccccc3C2)c1,1.9%,-5.7%
CCS(=O)(=O)N1Cc2ccccc2CC1C(=O)Nc1nnc(SCc2c(Cl)cccc2Cl)s1 (stereo not drawn),7.94µM*,-1.5%
CN(C)C(=O)c1ccc(-c2ccc3ncnc(NCc4cccs4)c3c2)cc1,-6.0%,?
COc1ccc(C(=O)OCCN2CCOCC2)cc1,-1.5%,1.7%
FC(F)(F)c1cccc(N2Cc3ccccc3C2)c1,-5.5%,-4.1%
O=[N+]([O-])c1ccc(N2CCN(S(=O)(=O)c3ccccc3[N+](=O)[O-])CC2)cc1N1CCc2ccccc2C1,6.31µM*,-4.4%
CC1=CSC2=NC(=O)/C(=C\c3cccn3-c3ccc([N+](=O)[O-])cc3)C(=N)N12,?,-2.8%
Cc1cc(NC(=O)c2noc3c2CCCC3)no1,-0.9%,1.1%
CC(=O)c1ccc(NS(=O)(=O)c2ccc3[nH]c4c(c3c2)CCCCCC4)cc1,?,-12.2%
O=C(OCC(=O)N1CCc2ccccc2C1)c1ccc(N2CCOCC2)c([N+](=O)[O-])c1,4.5%,-6.9%
Cc1ccc(C(=O)c2coc3c2C(=O)C(=O)c2ccccc2-3)cc1,12.6µM*,-1.6%
Nc1ccc(Oc2ccc3nc(-c4ccccc4)c(-c4ccc([N+](=O)[O-])cc4)nc3c2)cc1,15.8µM*,6.3%
O=C(CCCn1nnc(-c2cccnc2)n1)c1ccc(F)cc1,0.8%,1.7%
COc1ccc(NC(=O)C2CCCN(S(=O)(=O)c3ccc4c(c3)CCCC(=O)N4)C2)cc1OC (stereo not drawn),4.4%,-1.8%
CCc1ccc2nc(N3C(=O)C(O)=C(C(=O)c4ccco4)C3c3cccs3)sc2c1 (stereo not drawn),?,25.1µM*
COC(=O)c1ccc(NC(=O)CC2C(=O)N(c3cccc(OC)c3)C(=O)N2Cc2ccco2)cc1 (stereo not drawn),-10.8%,-5.0%
CCOC(=O)CC(=O)CSc1nc2sc(C)cc2c(=O)n1Cc1ccco1,-16.2%,-5.7%
O=C(Nc1ccc(F)cc1)c1sc2cc(C(F)(F)F)cnc2c1-c1cccs1,25.1µM*,-0.3%
COc1ccc(-c2cc(C(=O)OCC(=O)c3ccc(C)c([N+](=O)[O-])c3)c3ccccc3n2)cc1,10µM*,-1.3%
Cc1cc(NC(=O)c2ccc3c(c2)C(=O)N(C2CCCCC2)C3=O)no1,6.31µM*,5.5%
CCc1ccccc1NC(=O)c1cnc(N2CCCCC2)c2ccccc12,?,-7.0%
SMILES,Cruzain inh noDet,Cruzain Triton
Cn1c(=O)n(Cc2ccccc2)c(=O)c2c1nc1n2CCN1c1ccccc1,-7.7%,-1.3%
CCn1c(-c2cc(Br)cc(OC)c2O)nc2cc(S(=O)(=O)N(C)C)ccc21,20µM*,-5.3%
Cc1c2cc[n+](CCN3CCCCC3)cc2c(C)c2c1[nH]c1ccc(O)cc12,-12.1%,-3.6%
COc1ccc(N2CCN(Cc3cc(=O)oc4cc(-c5ccccc5)c(O)cc34)CC2)cc1,?,-0.4%
Cc1cc(C)nc(/N=C(/NC(=O)Nc2ccc(Cl)c(Cl)c2)Nc2ccccc2)n1,?,-2.0%
CCOC(=O)c1ccccc1NC1(c2ccc(OC)cc2)C(=O)c2ccccc2C1=O,?,-7.9%
CC1=CC2=NC(=O)/C(=C\c3cc(C)n(-c4ccc(F)cc4)c3C)C(=N)N2O1,1.5%,-6.2%
COc1ccc(CN(Cc2ccco2)c2cnc(S(C)(=O)=O)nc2C(=O)Nc2ccc(C)c(Cl)c2)cc1,7.94µM*,-1.7%
CC(C)(C)c1nc(SCC(=O)Nc2nc3c(s2)CCCC3)c2ccccc2n1,?,-14.3%
Cc1ccc(C)c(NC(=O)NCc2ccc(Cl)cc2)c1,-5.7%,0.0%
NCCC[C@@H](CC(=O)N[C@@H]1CCCC[C@H]1C(=O)N[C@H](CC(=O)N[C@@H](CCC(=O)O)CC(=O)O)Cc1c[nH]c2ccccc12)NC(=O)C[C@H](Cc1ccccc1)NC(=O)[C@@H]1CNCC[C@H]1N,-0.8%,0.5%
Cc1ccc(C)c(OCCn2cc(/C=C(\C#N)C(=O)NCc3ccco3)c3ccccc32)c1,?,-4.1%
Cc1ccc2cc(CN(Cc3ccc4c(c3)OCO4)Cc3nnnn3Cc3ccco3)c(=O)[nH]c2c1C,31.6µM*,-1.2%
COc1ccc(-c2nn(-c3ccccc3)cc2C(=O)n2nnc3ccccc32)cc1,15.8µM*,-13.5%
CCc1cc2c(cc3c(=O)n(CC(=O)NCCc4ccccc4)ncn32)s1,-4.0%,0.4%
Cc1nc(CNS(=O)(=O)c2ccc3ccccc3c2)cs1,-2.6%,2.5%
O=C(Nc1nc(-c2ccccc2)c(C(=O)c2ccccc2)s1)c1ccc(S(=O)(=O)N2CCCC2)cc1,25.1µM*,-2.4%
CNC(=O)C1CC(=O)N(CCCc2ccccc2)C(=Nc2ccccc2)S1 (stereo not drawn),?,1.7%
Cc1ccc(C)c2nc(SCC(=O)NCc3cccs3)c(C#N)cc12,-18.9%,5.0%
Cc1ccc(CN(Cc2ccco2)C(=O)c2oc3ccc(C)cc3c2C)cc1,?,-7.3%
O=C1N=C(N2CCOCC2)S/C1=C\c1ccc(-c2ccccc2Cl)o1,31.6µM*,-27.3%
CCOC(=O)c1sc(NC(=O)c2ccc3ncsc3c2)nc1C,11.0%,2.8%
CCOC(=O)c1sc(NC(=O)CSc2nc3c(c(=O)n2-c2ccc(F)cc2)SCC3)c(C(=O)OCC)c1C,25.1µM*,-2.7%
Cn1c(=O)n(C)c2cc(/C=N/NC(=S)NCc3ccccc3)ccc21,?,11.2µM*
CN(C)CN1CSC(=S)N(CN(C)C)C1,11.2%,3.0%
SMILES,Cruzain inh noDet,Cruzain Triton
O=C(O)[C@@H](Cc1c[nH]c2ccccc12)C(=O)NO,-4.9%,-5.9%
CCCCCS(=O)(=O)CCCCCCCCCCn1c(-c2ccc(O)cc2)c(C)c2cc(O)ccc21,?,9.5%
O=C(c1cc2sccc2n1Cc1ccccc1)N1CCCc2ccccc21,20µM*,-3.3%
Cc1cccc(Nc2nnc(SCC(=O)NC(=O)Nc3ccc4c(c3)OCCO4)s2)c1,15.8µM*,-1.8%
CN(C)CCCc1cccnc1,5.3%,-0.3%
CN1[C@@H]2CC(OC(=O)[C@@H](CO)c3ccccc3)C[C@@H]1[C@H]1O[C@H]12 (stereo partly drawn),16.3%,-4.6%
CC1=C(C(=O)c2ccccc2)C(c2cn(-c3ccccc3)nc2-c2ccc(Cl)cc2)NC(=S)N1 (stereo not drawn),10µM*,3.3%
O=C1c2ccccc2C(=O)N1SC1CCCCC1,6.31µM*,14.1µM*
CCc1ccc2oc(C(=O)N(Cc3ccc(N(C)C)cc3)Cc3ccco3)c(C)c2c1,?,-6.8%
Cc1ccc(-c2nnn(CC(=O)N(Cc3cccs3)C(C(=O)NC3CCCC3)c3ccco3)n2)o1 (stereo not drawn),3.8%,6.6%
CCCSc1nc2sc3c(c2c(=O)n1-c1ccc(C)c(Cl)c1)CCN(C(C)=O)C3,?,-2.7%
